Screening results from PubChem.
Sampled rows, rich in hits. Any-hit rate of the full collection: about 3%.
PMP22 txn: modulators of PMP22 gene transcription in S16 Schwann cells. S16 Pmp22-F2sN Schwann cells, FLuc/NLuc coincidence luminescence, 24 h. Potency, µM (titrated, usually from 57.5 µM), for inactives: at the highest dose activity change, negative = inhibition, actives largely listed as inhibitors. 43,000 tested, 2% active. AID 1508649; active = clear falling dose curves in both reporters; inconclusive = both reporters move, but less clearly or upward; inactive = either reporter flat; the % is the NLuc reporter signal
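qHTS, 1536-well. Cells seeded, compounds added by pin tool, 24 h 37C. Nano-Glo reagent 1 (lysis/FLuc), 10 min RT, read; Stop&Glo, 10 min RT, read NLuc.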
p53null 39C tox: p53 null cell cytotoxicity, nonpermissive temperature; H1299 p53-null (neo) cells, 39C, ATPlite viability, 24 h; Potency, µM (titrated, usually from 46.1 µM), inactives show at the highest dose activity, negative = cell killing, usual class: cytotoxic; 55,000 tested, 0.97% active; AID 904;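 note: 0% = DMSO only and -100% = full killing by 100 µM tamoxifen; nearly all actives have a fitted effect of over 50% in size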
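Luminescent ATP signal reported cell survival after H1299 lines (neo, p53 null; or p53 A138V) received up to 46 uM compound and 24 hr incubation at 39C.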
p53null 32C tox: kills p53 null cells at the permissive temperature. H1299-neo p53 null cells, ATP luminescence, 24 h, 32C. Potency, µM (doses to about 46.1 µM), inactives show at the highest dose activity change, negative = cytotoxicity, hits mostly cytotoxic. 55,000 tested, 0.62% active. AID 903;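 note: 0% = DMSO only and -100% = full killing by 100 µM tamoxifen; nearly all actives have a fitted effect of over 55% in size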
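AC50 values derive from Hill modelling of qHTS concentration-response data (up to 46 uM) in H1299-neo cells. Cells were treated 24 h at 32C following overnight attachment at 37C; viability was read as cellular ATP.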
S16 F2sN tox: cytotoxicity in S16 Pmp22-F2sN Schwann cells; S16 Pmp22-F2sN Schwann cells (luciferase reporters placed in the Pmp22 gene) viability, CellTiter-Glo, 24 h; Potency, µM (titrated, usually from 57.5 µM), inactives show at the top dose activity change, negative = cytotoxicity, hits mostly cytotoxic; 43,000 tested, 0.48% active; note: nearly all actives have a fitted effect of over 65% in size
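Rat S16 Schwann reporter line, 24 h treatment with library compounds delivered at 23 nL per well. Cell viability by CellTiter-Glo luminescence.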
SKOV3 invasion: ovarian cancer metastasis inhibition, 3D TME model. Potency, µM (doses to about 45.8 µM), without a hit: at the highest dose activity change, negative = inhibition, hits mostly inhibitors. SKOV3ip1-GFP adhesion/invasion on 3D omental model, fluorescence. 46,000 tested, 0.1% active. AID 1963576;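 note: plate controls were DMSO wells for no effect and tomatine positive control wells for full effect; nearly all actives have a fitted effect of over 65% in size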
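Primary human omental fibroblast/mesothelial 3D culture pre-formed 48 h. SKOV3ip1-GFP cells added with compounds (0.36-46 umol/L), incubated 2 h RT/16 h 37 C, fixed; GFP cells quantified at 488/509 nm.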
mTORC1 inh: reduces mTORC1 signaling in Tsc2 and p53 null MEF cells; Tsc2-/- p53-/- MEF, phospho-rpS6 immunofluorescence/PI, 24 h; Potency, µM (series often up to 38.3 µM), inactives show at the top dose activity change, negative = inhibition, hits mostly inhibitors; 44,000 tested, 0.78% active;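 note: plate controls were DMSO for no effect and rapamycin for full effect; nearly all actives have a fitted effect of over 50% in size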
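Immunofluorescence of rpS6 phosphorylation in Tsc2-/-, p53-/- MEFs after 24 h compound exposure, normalized to propidium iodide signal. Activity is expressed as % positive cells, thresholded with 7.5 nM rapamycin.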
Active calls of the source: *; i = inactive; ? = inconclusive; nt = not tested or not shown; [ ] = dose if it differs, or a comment. Unless noted, calls come from the whole dose curve; as a rule, active = well fitted curve in the direction sought with a large enough effect; inconclusive = small, poorly fitted or top-dose-only effect, or another doubt; inactive = no such curve, though single readings can be large; an effect the other way counts as inactive or inconclusive. Unless noted, % is set by controls: 0 for no effect and ±100 for the full control effect; potency is the fitted concentration of half-maximal effect.

SMILES | PMP22 txn | p53null 39C tox | p53null 32C tox | S16 F2sN tox | SKOV3 invasion | mTORC1 inh
COc1ccc(-c2n[nH]c3c2C(c2ccc(O)cc2)N(c2ccc(Br)cc2)C3=O)cc1 (centres undefined) | ? | -12.0% | -23.8% | ? | -9.2% | 14.7µM*
Cc1ccccc1NC(=O)c1c2c(nc3ccccc13)C(=O)N(C1CCCCC1)C2 | ? | -17.1% | 6.9% | -0.5% | 27.8% | -16.0%
O=C(CCCCCCC(=O)Nc1ccc([C@H]2O[C@@H](CSc3nc(-c4ccccc4)c(-c4ccccc4)o3)C[C@@H](c3ccc(CO)cc3)O2)cc1)NO | nt | nt | nt | nt | -15.5% | nt
CCC(C=C[C@@H]1OC(=O)C=C[C@H]1C)=C[C@H](C)CC=CC(C)=C[C@@H](C)C(=O)[C@@H](C)[C@H](O)[C@@H](C)CC(C)=CC(=O)O | nt | nt | nt | nt | -12.7%[1.72 µM] | nt
O=C(NCc1ccccc1)c1nc(S(=O)(=O)Cc2ccccc2)ncc1Cl | 6.48µM* | 86.5% | -14.4% | 8.91µM* | ? | 16.5µM*
CCCc1nn2cc(-c3ccc(C)c(C)c3)nc2s1 | -0.1% | 10µM* | 7.94µM* | -0.3% | 4.1% | 0.8%
O=C(Cn1c(=O)c2ccccc2n(CC(=O)Nc2ccc(Cl)cc2)c1=O)NCCc1ccccc1 | -5.2% | -10.3% | -17.7% | -21.3% | -12.7% | 16.5µM*
Cc1cc2c(cc1C1(c3ccc(C(=O)O)cn3)CC1)C(C)(C)CCC2(C)C | nt | nt | nt | nt | 2.0% | nt
COc1ccc(C(=O)Nc2cc(OC)nc(OC)n2)cc1 | nt | 12.6µM* | 11.2µM* | nt | nt | nt
COc1cccc(NC(=O)c2cc3c(-c4ccc(Cl)cc4)nn(C)c3s2)c1 | -8.8% | 8.4% | 19.2% | -18.1% | 5.8% | -1.9%
Cc1nnc(NC(=O)c2nc(S(=O)(=O)Cc3ccccc3)ncc2Cl)s1 | 12.9µM* | ? | ? | 5.01µM* | ? | ?
Cc1ccc(OCc2ccc(-c3nc(C#N)c(N4CCC(C)CC4)o3)o2)cc1 | ? | -14.0% | -10.0% | 1.5% | 5.2% | 1.9%
COc1ccc(-c2noc(-c3ccc(NCc4cccnc4)c([N+](=O)[O-])c3)n2)cc1OC | 0.5% | -14.4% | 1.8% | -10.6% | i | -0.6%
Fc1ccc(-n2ncc3c(N4CCC(Cc5ccccc5)CC4)ncnc32)cc1 | -0.1% | 18.1% | -0.9% | -2.5% | 3.5% | 3.0%
CCCN(CCC)CCNC(=O)C1CCN(c2nc3ccc(CC)cc3s2)CC1 | ? | ? | ? | ? | ? | 16.5µM*
Oc1ccc2ccccc2c1SSc1c(O)ccc2ccccc12 | nt | nt | nt | nt | 26.4µM* | nt
CCN(CC)C(=O)CSc1nc(-c2ccc(C)cc2)nc2c1Cc1c(CO)cnc(C)c1O2 | ? | -4.2% | 0.2% | 10µM* | 0.4% | -0.6%
CC(C)c1cc(C(=O)N2Cc3ccc(CN4CCN(C)CC4)cc3C2)c(O)cc1O | nt | nt | nt | nt | 4.7% | nt
O=C(CCS(=O)(=O)c1nc(-c2cccs2)cc(C(F)(F)F)n1)Nc1cccc(O)c1 | ? | 91.0% | 8.8% | ? | ? | 13.1µM*
CCOc1ccc(C2=CC(c3cccc(Br)c3)n3c(nc4ccccc43)N2)cc1Cl (centres undefined) | ? | 10.1% | -0.9% | -19.8% | 0.9% | -7.1%
CCCCN(C)CCCNC(=O)Cn1ncc2c3ccccc3n(Cc3cc(C)ccc3C)c2c1=O | ? | 10µM* | -3.3% | ? | ? | -5.5%
CCCCCOC(=O)Nc1nc(=O)n([C@@H]2O[C@H](C)[C@@H](O)C2O)cc1F (some centres undefined) | nt | nt | nt | nt | 4.7% | nt
CC1CCN(c2nc(-c3ccc(C(C)(C)C)cc3)nc3ccccc23)CC1 | ? | 12.6µM* | 12.6µM* | -2.5% | -5.3% | 4.1%
CCN1CCOC(=O)C1CC(=O)Nc1ccc(C(C)=O)cc1 (centres undefined) | ? | nt | nt | 19.9% | 6.4% | ?
COc1ccc(C2=C(Nc3ccc(C)cc3C)c3ccccc3C2=O)cc1 | nt | 4.5% | 17.0% | nt | 0.7% | -2.9%
CCc1cccc(-n2nnc(-c3nsc(NC(=O)c4cccs4)n3)c2C)c1 | 2.2% | 10µM* | -5.3% | -6.4% | 0.0% | 1.3%
